Source: PubChem BioAssay
A1 inh = caspase 3/7 activation in MEF A1-2A-BIM cells, primary screen, A1 inhibitor project, cell-based, luminescence, HTS. Caspase-Glo 3/7 luminescence, 3 h; percent of clofoctol response, vehicle zero. caspase activation, % (no concentration beside the values). 330,000 tested, 0.066% active. AID 2462, 2010;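 active = over half of replicate activation scores above 10%, or exactly half above 10 with the replicate mean above 10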
SUMO Mot1 rescue = yeast Mot1-301 growth rescue at high temperature, primary screen, SUMOylation pathway inhibitor project, S. cerevisiae, ATP luminescence, 38.5C; 320,000 tested, 1% active; S. cerevisiae Mot1-301 growth rescue; percent above DMSO median, 100 means doubled; growth rescue, % at 18.8 µM; AID 2716, 2010;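 active = every valid replicate shows activation above 250% relative to neutral control wells; inactive = the rest, any valid replicate at or below 250%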;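 also: OY570 slx delta 5 strain wells were the positive control but not used for scaling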
AHR act = AHR activators, primary screen, cell-based, luminescence, luciferase reporter, human; Aryl hydrocarbon receptor (Homo sapiens), P35869; AHR-responsive luciferase reporter cells; 320,000 tested, 2.5% active; activation, % at 5 µM; in the data active = activation above about 47%;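 also: 0% = vehicle wells and 100% = reference agonist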
ALR H2O2 inh = inhibitors of human ALR sulfhydryl oxidase, primary screen, biochemical, H2O2 detection, HRP-luminol luminescence, single point; purified ALR, DTT oxidation; inhibition, % (test concentration not listed); 290,000 tested, 3.8% active; AID 485317, 2010;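 active = mean replicate inhibition above about 79%, with every replicate also reaching it, limit read from the data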
Efflux pump inh = inhibitors of Candida efflux pumps in yeast, primary screen, S. cerevisiae, Nile Red, multiplex; S. cerevisiae Candida pump triplex; inhibition, % at 10 µM; 330,000 tested, 0.44% active;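 active = plate passing quality check with inhibition over a set limit, or well fluorescence over plate mean plus 4 SD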;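 also: Nile Red retained in pooled yeast measured as flow cytometry median fluorescence; 0% = buffer negative control and 100% = Enniatin B positive control; higher means more Nile Red kept so more efflux inhibition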
VLA-4 inh = inhibition in human VLA-4 binding assay, primary screen, VLA-4 allosteric modulator project, MLPCN library, flow cytometry, VLA-4 expressing cells; Integrin alpha-4 (Homo sapiens), P13612; ligand binding flow cytometry; inhibition, % (about 7 µM as worked out from the volumes in the protocol); 330,000 tested, 0.2% active; AID 2557, 2010; in the data active = inhibition above about 50%
Numbers without * were called inactive; ? = inconclusive; nt = no result shown. Hits are enriched below; roughly 7.2% of the tested compounds scored in any of these assays.

SMILES	A1 inh	SUMO Mot1 rescue	AHR act	ALR H2O2 inh	Efflux pump inh	VLA-4 inh
COc1ccc(-c2c(C)[nH]n3c(=O)c(Cc4ccccc4)c(C)nc23)cc1	1	-16	13	nt	0	9
O=C(NC(=S)Nc1cccc(Cl)c1N1CCCCC1)c1ccco1	0	0	4	-2	0	0
O=c1cc(-c2ccccc2)[nH]c2ccccc12	1	12	3	nt	0	14
Cc1[nH]c2ccc(C(=O)N3CCC(C(N)=O)CC3)cc2c1C	-2	-14	5	?	0	3
COc1ccc(Nc2ccnc3ccccc23)cc1	0	21	7	15	0	9
Cc1sc(NC(=S)NC(=O)C2CCCCC2)c(C(N)=O)c1C	0	5	56*	nt	0	12
Cc1ccc(Nc2cc(C)c3c(O)cccc3n2)cc1C	-1	53	30	35	0	7
CCCCN(C(=O)c1ccc(-c2ccc([N+](=O)[O-])cc2)o1)c1c(N)n(CC(C)C)c(=O)[nH]c1=O	-1	-4	1	1	0	13
O=C1CC(N2CCN(c3ccccc3)CC2)C(=O)N1CCc1ccccc1 (centres undefined)	-1	4	3	95*	0	-2
COc1ccccc1-c1nnc(NC(=O)C(C)SC2=NCCS2)s1 (centres undefined)	0	30	57*	8	0	13
COc1ccc2[nH]c(C(=O)Nc3cccc(C)n3)cc2c1	-11	-11	2	-7	0	-4
N#CC1=C(N)Oc2c(oc(CO)cc2=O)C12C(=O)Nc1ccc(Cl)cc12 (centres undefined)	0	-16	5	-3	0	11
Cc1ccc(-n2c(SCC(=O)NCc3ccco3)nc3c([nH]c4ccccc43)c2=O)cc1	-1	8	20	nt	0	34
Cc1oc2c(Cl)c(Cl)c(O)c(CN(C)C)c2c1C(=O)c1ccc(Cl)cc1	0	-9	nt	-33	0	23
O=C(C1CC1c1ccccc1)N1CCOCC1 (centres undefined)	0	24	-2	98*	0	0
O=C(O)C1C2CCC(O2)C1C(=O)Nc1ccc(Cl)cc1F (centres undefined)	0	633*	1	2	0	-8
COc1ccc(-c2nc(CS(=O)CC(=O)NCCCN3CC(C)CC(C)C3)c(C)o2)cc1OC (centres undefined)	0	-1	1	98*	0	7
C/C(=N\Nc1ccccn1)c1cccs1	-5	nt	18	99*	0	1
Brc1ccccc1-c1nc2c3ccccc3ncn2n1	-2	36	66*	4	0	-5
S=C(N/N=C/c1ccc(Cl)cc1)N1CCOCC1	-2	15	71*	12	0	32
COc1ccc(Br)cc1CN(C)CC(=O)Nc1c(Cl)cccc1Cl	0	-3	0	nt	0	-11
CCOC(=O)c1ccc(NC(=O)NCc2cccnc2)cc1	0	-13	18	4	0	-12
C=CCn1c(N)c(C(=O)Nc2ccccc2OC)sc1=S	1	-9	39	98*	0	-3
COc1ccc(-n2nc(C(=O)NCC(=O)N3CCC(C)CC3)c3ccccc3c2=O)c(OC)c1	-1	5	2	-1	0	10
CC1CCN(S(=O)(=O)c2ccc(NC(=O)[C@@H]3CCCN3C(=O)c3cccs3)cc2)CC1	1	-24	-1	nt	0	8
SMILES	A1 inh	SUMO Mot1 rescue	AHR act	ALR H2O2 inh	Efflux pump inh	VLA-4 inh
CCN1CCCc2cc(CN(CCN3CCOCC3)C(=S)Nc3ccc(OC)c(OC)c3)ccc21	0	149	1	92*	0	10
CCCNC(=O)CS(=O)Cc1nc(-c2ccc(OC)cc2)oc1C (centres undefined)	nt	20	7	99*	0	15
O=C(CCNc1ccccc1)c1cccc([N+](=O)[O-])c1	-1	7	-6	98*	0	0
COc1cc(/C=C2\NC(=S)NC2=O)ccc1OCc1cccc(C(=O)O)c1	-1	-5	5	-2	0	3
COc1ccccc1NC(=O)Nc1nc(CC(=O)Nc2cccc(F)c2)cs1	0	0	45	8	0	36
CCOc1ccc(NC(=O)CN(C)CC(=O)Nc2cc(Cl)ccc2C#N)cc1OCC	0	-21	55*	-9	0	-1
O=S(=O)(Nc1cccc2c1CCCC2)c1ccc(Cl)cc1	0	130	0	84*	0	37
CN(C)S(=O)(=O)c1cccc(COC(=O)c2cnccn2)c1	0	3	0	-1	0	20
CCOC(=O)C1=C(COC(=O)/C=C/c2cc(Br)ccc2F)NC(=O)NC1C (centres undefined)	-1	3	0	-2	0	0
Cc1ccc(NC(=O)CSc2nnc(C)c(=O)[nH]2)cc1C	2	8	1	95*	0	1
CCOC(=O)Cc1csc(NC(=O)NC2(C(F)(F)F)Oc3cc(Cl)c(Cl)cc3O2)n1	0	-22	2	98*	0	8
CCOC(=O)C1=C(C)NC(=O)NC1c1ccc(N2CCC(c3ccccc3)=N2)cc1 (centres undefined)	0	8	57*	-1	0	-143
Nc1nc2cc(S(=O)(=O)NC3=NCCCCC3)ccc2s1	0	67	0	91*	0	-2
c1cncc(-c2nc(N3CCOCC3)c3ccccc3n2)c1	1	-12	78*	-3	0	2
CCc1nnc(NC(=O)c2ccc3ccccc3n2)s1	-1	8	28	nt	0	-3
O=C(CN1C(=O)NC2(CCSC2)C1=O)NCc1ccccc1 (centres undefined)	3	-5	1	-23	0	-6
Cc1ccc(C(=O)Nc2cccc(C(F)(F)F)c2)cc1Nc1ccccn1	0	11	50*	-11	0	-6
CCOc1ccc(Oc2ccccc2NC(=O)CCNC(C)=O)cc1	0	20	4	nt	0	-3
O=C(O)COc1ccccc1/C=N/NC(=O)c1cc(-c2ccc(Cl)cc2)nc2ccccc12	-2	-15	64*	13	0	0
CC1(C)CC(=O)C(C=Nc2ccc(O)cc2)=C(O)C1	-1	99	0	99*	1	10
CCC1(c2ccc(F)cc2)NC(=O)N(CC(=O)N2CCN(S(=O)(=O)c3ccc(C)cc3)CC2)C1=O (centres undefined)	2	20	-1	-4	0	-46
O=C(CSc1nnc(-c2ccccc2)n1Cc1ccccc1)NNC(=O)c1ccccc1O	0	50	0	24	0	21
